Values joined by “and” are separate entries in the source; they are usually repeats but may differ in a detail not shown here. Equal values may be shown once. In all, about 5,500 compounds went through this assay and about 2,000 (36%) were called active. About 18% were inconclusive and are not listed. No stated cut-off is given here; in the data, active means normalized growth mostly below about 0.91 (no sharp cut-off); inconclusive means no clear call, values can overlap the other calls; inactive means mostly above about 0.92. The list shows a part of the results.
Assay: chemical genetic growth profiling, strain panel (AID 1159580);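 further: tested at 20 µM; growth read once vehicle control cultures reached saturation at 30 °C; 1 = growth at the plate median or of vehicle wells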
Details: S. cerevisiae deletion strains, growth OD

Measured: normalized growth

O=C(CCCN1CCC(O)(c2ccc(Cl)cc2)CC1)c1ccc(F)cc1
0.794 (active) and 0.973 (inactive): locus YHR030C, strain SLT2, stronger effect = lower value
active: locus YAL013W, strain DEP1, stronger effect = lower value 0.797 | locus YAL021C, strain ccr4, stronger effect = lower value 0.903 | locus YAL026C, strain drs2, stronger effect = lower value 0.0861 | locus YBR009C, strain hhf1, stronger effect = lower value 0.889 | locus YBR021W, strain FUR4, stronger effect = lower value 0.535 | locus YBR231C, strain swc5, stronger effect = lower value 0.815 | locus YBR279W, strain paf1, stronger effect = lower value 0.918 | locus YCL016C, strain dcc1, stronger effect = lower value 0.902 | locus YDL035C, strain GPR1, stronger effect = lower value 0.803 | locus YDL074C, strain BRE1, stronger effect = lower value 0.739 | locus YDL192W, strain arf1, stronger effect = lower value 0.751 | locus YDR069C, strain doa4, stronger effect = lower value 0.837 | locus YDR101C, strain arx1, stronger effect = lower value 0.904 | locus YDR162C, strain NBP2, stronger effect = lower value 0.747 | locus YDR195W, strain ref2 1.46 [resistant] | locus YDR318W, strain mcm21, stronger effect = lower value 0.838 | locus YDR388W, stronger effect = lower value 0.413 | locus YDR392W, strain spt3, stronger effect = lower value 0.281 | locus YDR502C, strain sam2, stronger effect = lower value 0.814 | locus YEL003W, strain gim4, stronger effect = lower value 0.909 | locus YEL061C, strain CIN8, stronger effect = lower value 0.923 | locus YER155C, strain BEM2 (second series), stronger effect = lower value 0.42 | locus YER167W, strain BCK2, stronger effect = lower value 0.839 | locus YFR010W, strain ubp6, stronger effect = lower value 0.867 | locus YGL086W, strain mad1, stronger effect = lower value 0.837 | locus YGL248W, strain PDE1, stronger effect = lower value 0.661 | locus YGL253W, strain hxk2, stronger effect = lower value 0.859 | locus YGR135W, strain pre9, stronger effect = lower value 0.73 | locus YGR229C, strain SMI1, stronger effect = lower value 0.324 | locus YGR252W, strain gcn5, stronger effect = lower value 0.368 | locus YHR013C, strain ard1, stronger effect = lower value 0.807 | locus YHR027C, strain rpn1, stronger effect = lower value 0.899 | locus YHR142W, strain chs7, stronger effect = lower value 0.85 | locus YIL066C, strain RNR3, stronger effect = lower value 0.846 | locus YJL095W, strain BCK1 (second series), stronger effect = lower value 0.899 | locus YJL129C, strain trk1, stronger effect = lower value 0.717 | locus YJL164C, strain tpk1, stronger effect = lower value 0.907 | locus YJL187C, strain SWE1 (second series), stronger effect = lower value 0.792
0.332 (active) and 0.99 (inactive): locus YJL095W, strain BCK1, stronger effect = lower value
inactive: locus YAL030W, strain snc1, stronger effect = lower value 0.991 | locus YAL040C, strain CLN3, stronger effect = lower value 1.02 | locus YBL061C, strain skt5, stronger effect = lower value 0.951 | locus YBR023C, strain chs3, stronger effect = lower value 0.919 | locus YBR171W, strain sec66, stronger effect = lower value 1.03 | locus YBR229C, strain ROT2, stronger effect = lower value 0.981 | locus YCL011C, strain gbp2, stronger effect = lower value 0.948 | locus YCL029C, strain bik1, stronger effect = lower value 0.945 | locus YCL061C, strain MRC1 (second series), stronger effect = lower value 0.979 | locus YCL061C, strain MRC1, stronger effect = lower value 1.01 | locus YCL069W, strain vba3, stronger effect = lower value 0.985 | locus YCR088W, strain abp1, stronger effect = lower value 1.03 | locus YDL005C, strain med2, stronger effect = lower value 1.03 | locus YDL040C, strain nat1, stronger effect = lower value 1.02 | locus YDL101C, strain DUN1, stronger effect = lower value 0.921 | locus YDL185W, strain tfp1, stronger effect = lower value 1.01 | locus YDR001C, strain nth1, stronger effect = lower value 1.04 | locus YDR137W, strain rgp1, stronger effect = lower value 1.04 | locus YDR150W, strain NUM1, stronger effect = lower value 0.949 | locus YDR159W, strain sac3, stronger effect = lower value 1.02 | locus YDR297W, strain sur2, stronger effect = lower value 0.972 | locus YDR334W, strain swr1, stronger effect = lower value 1.04 | locus YDR335W, strain msn5, stronger effect = lower value 0.984 | locus YDR363W, strain ESC2, stronger effect = lower value 0.886 | locus YEL037C, strain rad23, stronger effect = lower value 0.998 | locus YEL061C, strain CIN8 (second series), stronger effect = lower value 1.02 | locus YER002W, strain NOP16, stronger effect = lower value 1.01 | locus YER015W, strain faa2, stronger effect = lower value 0.987 | locus YER016W, strain bim1, stronger effect = lower value 0.943 | locus YER110C, stronger effect = lower value 0.977 | locus YER111C, strain swi4, stronger effect = lower value 1.02 | locus YER155C, strain BEM2, stronger effect = lower value 1.01 | locus YGL078C, strain dbp3, stronger effect = lower value 0.978 | locus YGL167C, strain pmr1, stronger effect = lower value 0.963 | locus YGL173C, strain kem1, stronger effect = lower value 0.951 | locus YGL227W, strain vid30, stronger effect = lower value 1.05 | locus YGL240W, strain doc1, stronger effect = lower value 0.979 | locus YGR078C, strain PAC10, stronger effect = lower value 0.855 and 0.989 | locus YHR079C, strain IRE1 (second series), stronger effect = lower value 0.928 | locus YHR079C, strain IRE1, stronger effect = lower value 0.979 | locus YHR094C, strain hxt1, stronger effect = lower value 1.03 | locus YHR129C, strain ARP1, stronger effect = lower value 0.926 | locus YHR200W, strain rpn10, stronger effect = lower value 0.98 | locus YIL073C, strain SPO22, stronger effect = lower value 1.25 | locus YIL125W, strain kgd1, stronger effect = lower value 1.02 | locus YIR030C, strain dcg1, stronger effect = lower value 0.979 | locus YJL092W, strain hpr5, stronger effect = lower value 0.986 | locus YJL115W, strain asf1, stronger effect = lower value 1.01 | locus YJL134W, strain LCB3, stronger effect = lower value 0.988 | locus YJL154C, strain vps35, stronger effect = lower value 1.03 | locus YJL166W, strain qcr8, stronger effect = lower value 0.912 | locus YJL168C, strain set2, stronger effect = lower value 0.995 | locus YJL187C, strain SWE1, stronger effect = lower value 0.989

From PubChem BioAssay AID1159580 (chemical genetic matrix, 2015)
